“And” between values parts separate entries of the source, which are not always exact repeats. Equal values may be shown once. Records with an inconclusive call do not appear. The source made the active and inactive calls. The call rests on the fitted dose curve.
Assay: qHTS assay to identify small molecule agonists of the endoplasmic reticulum stress response signaling pathway - cell viability counter screen (AID 1159517); further: nearly all actives have a fitted effect of over 50% in size
Details: ESRE-bla HeLa viability, CellTiter-Glo luminescence, 5 h; series mostly up to 61 µM; activity change, negative = cytotoxicity: at the top concentration
Description: U.S. Tox21 Program National Center for Advancing Translational Sciences [NCATS] NIH Chemical Genomics Center [NCGC] U.S. Environmental Protection Agency [EPA] National Institutes of Environmental Health Sciences [NIEHS] National Toxicology Program [NTP] U.S. Food and Drug Administration [FDA] Tox21 Assay Overview: Endoplasmic Reticulum (ER) plays an important role in cellular signaling, protein folding/maturation, stress response, lipid biosynthesis, calcium storage and release etc. Under stress conditions, proteins in ER misfold or unfold, and leading to the expression of ER stress responsive genes. ER stress has been associated with a variety of pathophysiological conditions such as cancer, inflammation, neurodegenerative diseases, diabetes, ischemic heart disease etc. To identify the compounds that induce ER stress response, an ER stress reporter cell line, CellSensor ESRE-bla HeLa (Life Technologies, Carlsbad, CA) containing a beta-lactamase reporter gene under control of the Endoplasmic reticulum Stress Response Element (ESRE) was used to screen Tox21 10K compound library. The cytotoxicity of the Tox21 compound library against the ESRE-bla HeLa cell line was tested in parallel by measuring cell viability using the CellTiter-Glo assay in the same wells.
Tox21 Assay Protocol Summary: ESRE-bla HeLa cells were dispensed at 1,500 cells/6 uL of assay medium per well into black wall/clear-bottom 1536-well plates using a Multidrop Combi (ThermoFisher Scientific, Waltham, MA) dispenser. After the assay plates were incubated at 37 C and 5% CO2 for an overnight, 23 nL of compounds dissolved in DMSO, positive controls or DMSO only was transferred to the assay plate by a Pintool station (Kalypsys, San Diego, CA). The assay plates were incubated at 37 C and 5% CO2 for 5 hr. One uL of LiveBLAzer B/G FRET substrate (Life Technologies) was added using a FRD (Flying Reagent Dispenser, Aurora Discovery, San Diego, CA) and the plates were incubated at room temperature for 2 hr. Fluorescence intensity (405 nm excitation, 460 nm and 530 nm emissions) was measured using an Envision plate reader (PerkinElmer, Shelton, CT). For cytotoxicity, 4 ul/well of CellTiter-Glo reagent was added into the assay plates using an FRD. After 30 min incubation at room temperature, the luminescence intensity was measured using a ViewLux plate reader (PerkinElmer).
On the % scale 0 is the no-effect control and ±100 the full control effect; potency means the concentration at half of the fitted maximal effect.

| SMILES | activity change, negative = cytotoxicity | Potency |
| --- | --- | --- |
| O=S(=O)(O)c1ccccc1/C=C/c1ccc(-c2ccc(/C=C/c3ccccc3S(=O)(=O)O)cc2)cc1 | 1.79% (inactive) |  |
| CC(C)=CCNc1ncnc2c1ncn2[C@@H]1O[C@H](CO)[C@@H](O)[C@H]1O |  | 13.4 µM (active) |
| CN1CCCCC1CCN1c2ccccc2Sc2ccc(S(C)=O)cc21 (stereo not given) | -1.67% (inactive) |  |
| CCCCCC(C)OC(=O)COc1ccc(Cl)c2cccnc12 (stereo not given) | -0.0027% (inactive) |  |
| Nc1nc2c(ncn2COCCO)c(=O)[nH]1 | -3.14% (inactive) |  |
| CCCCC/C=C\C/C=C\CCCCCCCC(=O)O | 16.4% (inactive) |  |
| OC1CCC(C2CCCCC2)CC1 (stereo not given) | 6.83% (inactive) |  |
| COc1cc2nc(N3CCN(C(=O)c4ccco4)CC3)nc(N)c2cc1OC | 0.405% [at 28.5 µM] (inactive) |  |
| NC[C@H]1O[C@H](O[C@H]2[C@H](O[C@@H]3O[C@H](CO)[C@@H](O)[C@H]3O)C(O)[C@H](N)C[C@@H]2N)[C@H](N)[C@@H](O)[C@@H]1O (stereo not given in full) | -1.85% [at 6.95 µM] (inactive) |  |
| O=c1c(O)c(-c2ccc(O)cc2O)oc2cc(O)cc(O)c12 | -1.18% (inactive) |  |
| Oc1ccccc1O | 8.23% (inactive) |  |
| C#CC1(O)CC[C@H]2[C@@H]3CCC4=CCCC[C@@H]4[C@H]3CC[C@@]21C (stereo not given in full) |  | 49 µM (active) and 10.7 µM (active) |
| CCC(C)(CCC(C)C)C(=O)[O][Sn]([CH3])([CH3])[O]C(=O)C(C)(CC)CCC(C)C (stereo not given) | -25.4% (inactive) |  |
| c1ccc(C(O[C@@H]2CCCN(CCc3ccc4c(c3)OCO4)C2)c2ccccc2)cc1 | -6.19% (inactive) |  |
| CCCCCCC1CCCC(=O)O1 (stereo not given) | 3.7% (inactive) |  |
| CC1(C)CCC[C@]2(C)[C@H]3CC(=O)O[C@]3(C)CC[C@@H]12 | -26% (inactive) |  |
| ClCCl | -9.87% (inactive) |  |
| CCO[C@@H]1O[C@H](C(COCc2ccccc2)OCc2ccccc2)[C@H](OCc2ccccc2)[C@H]1O (stereo not given in full) | -1.67% (inactive) |  |
| C1CCC(SSC2CCCCC2)CC1 | -22.9% (inactive) |  |
| CCCCC(CC)CN1CN(CC(CC)CCCC)CC(C)(N)C1 (stereo not given) |  | 21.3 µM (active) |

| SMILES | activity change, negative = cytotoxicity | Potency |
| --- | --- | --- |
| Nc1cc(Cl)c(O)c(Cl)c1 | 2.63% (inactive) |  |
| Cc1c(C)c2c(c(C)c1OC(=O)c1cccnc1)CC[C@@](C)(CCC[C@H](C)CCC[C@H](C)CCCC(C)C)O2 | 10.1% (inactive) |  |
| OC12N=C(c3ccccc3)SC1Cc1cc(Cl)ccc12 (stereo not given) | 0% (inactive) |  |
| CCCCCCCCCCCCCC[N+](C)(C)Cc1ccccc1 |  | 17.7 µM (active) and 23.9 µM (active) |
| CCOc1ccc2ccccc2c1C(=O)N[C@@H]1C(=O)N2[C@@H]1SC(C)(C)[C@@H]2C(=O)O | -1.15% (inactive) |  |
| COc1ccc(NC(=O)CC(C)=O)cc1 | -4.78% (inactive) |  |
| Cc1cc(C(C)(C)C)cc(C)c1CC1=NCCN1 | -1.83% (inactive) |  |
| CC(C)=CCC1=C(O)c2ccccc2C(=O)C1=O | -4.2% (inactive) |  |
| OC/C=C/CO | 12.1% (inactive) |  |
| Sc1nc2ccccc2s1 | 0.881% (inactive) |  |
| COc1ccc2cc1Oc1ccc(cc1)C[C@H]1c3c(cc4c(c3Oc3cc5c(cc3OC)CCN(C)[C@@H]5C2)OCO4)CCN1C | -13% (inactive) |  |
| CC1(C)CCC[C@]2(C)[C@H]3CCO[C@]3(C)CC[C@@H]12 | -31.5% (inactive) |  |
| [Cu+] | 2.34% (inactive) |  |
| C[Si](Cl)(c1ccccc1)c1ccccc1 | -21.7% (inactive) |  |
| Cc1ccc(O)c(O)c1 | -25.6% (inactive) |  |
| CC(=O)OCC=C(C)C | 7.99% (inactive) |  |
| S=C([S-])NCCNC(=S)[S-].S=C([S-])NCCNC(=S)[S-].[Mn+2].[Zn+2] | 3.5% (inactive) |  |
| O=C1OC2(c3ccc(O)cc3Oc3cc(O)ccc32)c2ccc(N=C=S)cc21 | 13.8% [at 78.8 µM] (inactive) |  |
| C[C@@H](O)[C@H](N)C(=O)O | 3.06% [at 28.5 µM] (inactive) |  |
| CCCCN(CCCC)CC(O)c1cc(Cl)cc2c1-c1ccc(Cl)cc1/C2=C/c1ccc(Cl)cc1 (stereo not given) | -1.2% (inactive) |  |
